UDG counter: blocks uracil-DNA glycosylase in AID counter-screen | FRET deamination/UDG coupled assay, UDG read, 4 h | Potency, µM (top dose mostly 115 µM), for inactives: top-dose activity change, negative = inhibition, usual class: inhibitors | hit rate 0.14% among 91,000 | AID 1347430; also: potency is read from the fitted curve at half-maximal effect; % is scaled to controls: 0 for no effect and ±100 for the full control effect; nearly all actives have a fitted effect of over 65% in size
AID inh: inhibitors of human activation induced cytidine deaminase. Potency, µM (doses to about 115 µM), actives largely listed as inhibitors. AID 1347428. AID deamination FRET fluorescence, UDG-coupled, 4 h. Q9GZX7. hit rate 0.32% among 91,000; also: potency is read from the fitted curve at half-maximal effect; % is scaled to controls: 0 for no effect and ±100 for the full control effect; nearly all actives have a fitted effect of over 25% in size
Target sequence (Q9GZX7 whole entry, looked up): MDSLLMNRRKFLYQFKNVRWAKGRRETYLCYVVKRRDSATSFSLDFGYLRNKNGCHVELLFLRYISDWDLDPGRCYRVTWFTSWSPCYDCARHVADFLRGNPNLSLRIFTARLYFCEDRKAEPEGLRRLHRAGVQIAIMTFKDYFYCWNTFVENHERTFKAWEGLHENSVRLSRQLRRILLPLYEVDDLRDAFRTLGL
GPR32 ag: GPR32 (DRV1) agonism, beta-arrestin recruitment. AID 1346428. hit rate 2.5% among 48,000. activation, % at 76.9 µM. CHO-K1 GPR32 beta-arrestin PathHunter luminescence, 90 min; zero percent set by DMSO-only wells. O75388;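 active = activation of at least 60% and not above a set upper limit, about 1 call in 100 departs from these limits; inconclusive = activation of 40% to 60%, or above that upper limit; inactive = activation under 40%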; also: 0% is about no effect
Target sequence (O75388 whole entry, looked up): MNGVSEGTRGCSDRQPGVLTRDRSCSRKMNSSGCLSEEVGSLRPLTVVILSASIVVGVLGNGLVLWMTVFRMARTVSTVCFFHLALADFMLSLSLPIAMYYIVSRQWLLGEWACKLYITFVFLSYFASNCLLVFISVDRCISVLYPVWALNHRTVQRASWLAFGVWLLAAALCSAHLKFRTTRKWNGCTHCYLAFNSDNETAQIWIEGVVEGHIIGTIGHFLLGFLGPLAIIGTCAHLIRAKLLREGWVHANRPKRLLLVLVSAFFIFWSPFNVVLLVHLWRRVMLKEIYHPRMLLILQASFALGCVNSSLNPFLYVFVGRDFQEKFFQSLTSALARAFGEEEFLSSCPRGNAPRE
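Engineered CHO-K1 line co-expressing GPR32-ProLink and EA-beta-arrestin. Compound treatment lasted 90 min at 37 °C. Luminescence was recorded after 1 h with substrate at ambient temperature, relative to DMSO basal wells.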
* marks the source's active call; other numbers are inactive results; i = inactive; ? = inconclusive; / = no result shown; ! = not active in a repeat; [ ] = remark or other dose. The entries come from a sample that favours hits as a whole. Unless noted, calls follow the shape of the dose curve; as a rule, active = well fitted curve in the direction sought with a large enough effect; inconclusive = small, poorly fitted or top-dose-only effect, or another doubt; inactive = no such curve, though single readings can be large; an effect the other way counts as inactive or inconclusive.

SMILES | UDG counter | AID inh | GPR32 ag
CC(O)CNc1nc(C(C)C)c2c(c1C#N)CCCC2 (configuration not stated) | -10.1% | i | /
OC(CN1CCN(c2cccc(Cl)c2)CC1)C(c1ccccc1)c1ccccc1 (configuration not stated) | -6.2% | i | 6.8
C=Cc1ccc(Cn2c(C)c(CNCCc3ccc(OCC)cc3)c(C(=O)O)c2C)cc1 | -10.1%[57.5 µM] | i | 67.5*
Clc1cccc(-n2ncc3c(Nc4ccc5c(c4)OCCO5)ncnc32)c1 | 19.4% | i | ?
CCOC(=O)c1c(C)oc2nc(C)nc(N3CCN(c4ccccc4)CC3)c12 | 0.7% | i | -12.2
Cc1ccc(C)c(Nc2nc(-c3ccc(-c4ccccc4)cc3)cs2)c1 | 2.6% | i | /
CC(=O)NNC(=S)Nc1ccccc1F | 1.0% | i | /
C#CCN1C(=O)S/C(=C/c2cn(CC(=O)O)c3ccccc23)C1=O | 12.4% | i | /
COc1ccc(-c2nnc(SCC(=O)N(C)C3CCCCC3)o2)cc1OC | 21.7% | i | 5.4
Cc1cccc(N2CCN(C(=O)Nc3ccc(F)cc3)CC2C)c1 (configuration not stated) | -4.1%[57.5 µM] | i | 63.3*
CCCCc1ccc(NC(=O)COc2cccc3c(=O)n(C)ccc23)cc1 | 17.5% | i | 60.2*
CC(=O)N1CCc2c(sc3c2c(=O)n(Cc2ccccc2)c(=O)n3Cc2ccccc2Cl)C1 | -28.7% | 22.4µM* | -49.6
CCCn1c(=O)n(CCC(=O)N(C)CC(=O)Nc2ccccc2Cl)c2ccccc21 | 8.2% | i | /
Cc1ccccc1C(=O)Nc1cc2c(cc1N1CCCCC1)n(C)c(=O)n2C | -26.0% | i | ?
FC(F)(F)c1cccc(NC(=S)NCCc2c[nH]c3ccccc23)c1 | 3.7% | i | /
CCOc1ccc(CNCc2c(C(=O)O)n(Cc3ccc(C)cc3)c3cc(C)ccc23)cc1 | -5.7% | i | 64.3*
CCC(=O)Nc1ccc2nc(SCCOc3ccc(C)cc3OC)sc2c1 | 24.2% | i | 93.0*
CCC(=O)N1CCc2cc(S(=O)(=O)CCC(=O)NCc3ccc(OC)cc3)ccc21 | -11.1% | i | -3.2
O=C(Nc1nnc(S(=O)(=O)N2CCCc3ccccc32)s1)c1cccc(Cl)c1 | 3.9% | ? | 73.8*
COc1cc(C(=O)Nc2cccc3cccnc23)ccc1C | 4.8% | i | /
Cc1cc2ccccc2n1CCNC(=O)c1cccc(Cl)c1 | -5.3% | i | 116.0*
CCCNC(=O)Cc1c[nH]c2ccccc12 | -6.8% | i | /
CCOC(=O)c1cnc2c(ccc3ccccc32)c1Nc1ccccc1OCC | -22.1% | i | -8.5
CN(C)S(=O)(=O)c1ccc(Cl)c(C(=O)Nc2ccc(Cl)c3cccnc23)c1 | -1.8% | i | /
CC(C)Cc1ccc(S(=O)(=O)N2CCC(c3ccncc3)CC2)cc1 | -8.8% | 35.5µM* | 10.2
SMILES | UDG counter | AID inh | GPR32 ag
Cn1c(SCc2ccc(F)cc2)nc2ccc(C(=O)NCc3ccc(F)cc3)cc21 | 0.5% | 28.2µM* | 2.7
CSc1ccc(Cn2nnc(C(=O)Nc3ccc(C)cc3Cl)c2N)cc1 | -10.1% | i | 98.5*
CCn1c2ccccc2c2cc(NC(=O)COc3cc(C)ccc3C)ccc21 | ? | i | 11.1
CCN(CCOc1ccc(C#N)cc1)Cc1ccccc1 | 4.4% | i | /
COc1ccc(NC(=O)c2noc3c2CCCC3)cc1Cl | -0.5% | i | 85.5*
CCOC(=O)c1c(C)oc2nc(C)nc(N3CCN(c4cccc(C(F)(F)F)c4)CC3)c12 | -7.2% | 14.1µM* | -16.0
CCc1ccc(NC(=O)Cn2c(=O)oc3cc(S(=O)(=O)N4CCCCCC4)ccc32)cc1 | -5.8% | i | 21.7
CCCNC(=O)c1c(-n2cnnn2)sc2c1CCC2 | 5.2% | i | /
COc1ccc(OC)c(NC(=O)c2noc3c2CCCC3)c1 | -6.1% | i | -23.8
COc1cccc(NC(CNS(=O)(=O)c2ccc(C)cc2)c2ccccc2)c1 (configuration not stated) | 0.0% | i | 30.8
CCc1c(C)sc(NC(=O)/C=C/c2ccc(OC)cc2)c1C#N | 7.7% | i | /
COc1ccccc1CNC(=O)Cn1c(=O)ccc2cc(S(=O)(=O)N3CCC(C)CC3)ccc21 | -12.6% | ? | -5.4
O=C(CC1CCCC1)NCCCCNC(=O)CC1CCCC1 | -0.5% | i | /
C/C(=N\NC(=O)c1ccc(C)c(C)c1)c1ccc(C)cc1C | 4.7% | i | /
CCCc1cc(=O)[nH]c(Nc2cccc(Cl)c2Cl)n1 | 31.5% | i | 87.2*
Cc1oc2cc(OCC(=O)NCCCOC(C)C)ccc2c(=O)c1-c1ccc(Cl)cc1 | ? | i | /
CCc1c(C)sc2c1CCN(Cc1cccc(OC)c1)C2c1ccccc1 (configuration not stated) | -8.2% | i | 61.4*
Cc1ccc(Cl)cc1-n1ncc2c(N3CCN(Cc4ccccc4)CC3)ncnc21 | 0.0% | ? | 85.2*
CC(NC(=O)C1CC1)c1ccncc1 (configuration not stated) | 0.8% | i | /
NC(=O)CSc1nc2ccc(NC(=O)COc3ccccc3Cl)cc2s1 | 27.4% | i | 90.3*
COc1ccc(CNC(=O)C(=O)NCC(c2ccc3c(c2)OCO3)N2CCOCC2)cc1 (configuration not stated) | 1.2%[57.5 µM] | i | -18.3
COc1ccc(OC)c(CNC(=O)c2nn(C)c3c2CS(=O)(=O)c2ccccc2-3)c1 | -3.1% | 39.8µM* | -5.3
CCC(=O)N1c2ccccc2CC1C(=O)NCCN1CCN(c2cc(Cl)ccc2C)CC1 (configuration not stated) | 4.8% | i | 68.5*
Cc1c(CNCCCc2ccccc2)c(C(=O)O)c(C)n1Cc1cccc(Cl)c1 | -3.2% | i | -22.9
C/C=C/C(=O)OC(C)C(=O)Nc1ccccc1SC (configuration not stated) | 4.6% | i | /
SMILES | UDG counter | AID inh | GPR32 ag
CCCCCN=C(N)N/N=C/c1c[nH]c2ccc(OC)cc12 | / | / | 73.5*
CC(C)C(=O)Nc1ccc(Sc2ccc(Br)cc2)cc1 | -0.4% | i | /
CCC(=O)N1c2ccccc2CC1C(=O)NCCCN1CCN(c2ccc(OC)cc2)CC1 (configuration not stated) | 13.1% | i | 11.2
Cc1ccc(C(=O)Nc2ncn(CC(=O)NCc3ccccc3)n2)cc1 | 8.1% | i | /
O=S(=O)(c1ccc(Sc2nnnn2C2CC2)nc1)N1CCCC1 | -5.7% | i | /
CNCc1ccc(-c2ccccc2)o1 | -7.8% | i | /
CCn1cc(C(=O)NCCc2ccccc2)c(=O)c2cc(S(=O)(=O)N3CCc4ccccc4C3)ccc21 | -13.8% | ? | -12.9
COc1ccc(-c2noc(N3CCC(C(=O)N(C)c4cc(Cl)ccc4OC)CC3)n2)cc1 | -13.7% | 79.4µM* | -26.6
COC(=O)CCn1c(SC(C)C(=O)c2ccc(F)c(F)c2)nc2ccccc2c1=O (configuration not stated) | 5.0% | i | /
CC(NC(=O)CCc1ncc(-c2ccc(F)cc2)o1)c1ccc2c(c1)NC(=O)CO2 (configuration not stated) | -4.0% | i | /
COc1cc(OC)c(OC)cc1/C=C/C(=O)c1ccc(OC(F)F)c(OC)c1 | -3.0% | i | /
CC1CCN(S(=O)(=O)c2cc3c4c(c2)CC(=O)N4CCC3)CC1 | -24.8% | i | -28.1
CC(C)(C)c1ccc(C(=O)N[C@H]2C[C@@H]3CC[C@H]2C3)cc1 | 1.5% | i | /

From PubChem
